# KDM4E inh = blocks human JMJD2E demethylase activity; JMJD2E catalytic domain, FDH-coupled NADH fluorescence (FDH is formaldehyde dehydrogenase); B2RXH2; 1.6% of 230,000 active; AID 2147; Potency, µM (titrated, usually from 57.1 µM), for inactives: at the highest dose activity change, negative = inhibition, hits mostly inhibitors; active = well fitted inhibition curve with a large enough effect, not every such curve was filed as active; inconclusive = small, poorly fitted or top-dose-only effect, or another doubt; inactive = no such curve, though single readings can be large or run the other way;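 also: 0% = wells with enzyme and -100% = buffer wells without enzyme; nearly all actives have a fitted effect of over 50% in size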
# L3MBTL1 block = L3MBTL1 (human) inhibition; Q9Y468; AlphaScreen L3MBTL1–H3K9me1 peptide binding; 0.66% of 230,000 active; Potency, µM (top dose mostly 57.1 µM), without a hit: at the highest dose activity, negative = inhibition, hits mostly inhibitors; also: % is scaled to controls: 0 for no effect and ±100 for the full control effect; nearly all actives have a fitted effect of over 60% in size
# Target sequence (Q9Y468 whole entry, looked up): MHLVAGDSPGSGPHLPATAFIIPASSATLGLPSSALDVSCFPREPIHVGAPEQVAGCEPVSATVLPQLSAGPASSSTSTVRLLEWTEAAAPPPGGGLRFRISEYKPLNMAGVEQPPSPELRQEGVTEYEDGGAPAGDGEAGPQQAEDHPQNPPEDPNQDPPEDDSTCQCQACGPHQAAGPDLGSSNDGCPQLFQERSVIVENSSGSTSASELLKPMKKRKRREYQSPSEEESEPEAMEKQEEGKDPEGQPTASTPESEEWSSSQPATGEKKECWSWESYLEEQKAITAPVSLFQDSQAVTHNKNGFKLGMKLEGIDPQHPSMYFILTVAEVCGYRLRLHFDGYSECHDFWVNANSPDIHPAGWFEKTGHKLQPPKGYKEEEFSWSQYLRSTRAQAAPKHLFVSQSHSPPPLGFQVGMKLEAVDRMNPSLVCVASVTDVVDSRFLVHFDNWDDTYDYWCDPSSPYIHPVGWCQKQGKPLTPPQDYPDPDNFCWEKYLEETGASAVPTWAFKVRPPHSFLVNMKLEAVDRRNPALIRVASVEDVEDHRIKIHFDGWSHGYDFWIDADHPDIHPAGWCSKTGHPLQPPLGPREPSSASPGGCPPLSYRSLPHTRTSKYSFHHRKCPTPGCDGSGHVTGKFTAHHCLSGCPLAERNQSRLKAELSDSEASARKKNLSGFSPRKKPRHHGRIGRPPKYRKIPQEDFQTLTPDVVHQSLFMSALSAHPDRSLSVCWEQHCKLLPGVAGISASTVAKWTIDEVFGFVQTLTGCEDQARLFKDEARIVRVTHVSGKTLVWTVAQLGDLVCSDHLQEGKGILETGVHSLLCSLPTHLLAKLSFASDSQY
#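 First, the protein-peptide complex forms for 30 min at room temperature (L3MBTL1 50 nM, biotinylated H3K9me1 peptide 75 nM). Next, compounds are pin-transferred and incubated 30 min. Finally, AlphaScreen beads are added and read after 30 min.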
# HTT ATP protect = cytoprotection in Huntington HTT-Q103 PC12 cell model; 0.14% of 230,000 active; PC12 HTT-Q103 induced, cytoprotection, ATP luminescence, 40 h; Potency, µM (top dose mostly 56.4 µM), without a hit: cytoprotection (ATP increase), hits mostly activators; also: % of control where 0% means no effect; nearly all actives have a fitted effect of over 45% in size
#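 Quantitative HTS on tebufenozide-induced (100 nM) PC12 cells expressing HTTQ103 exon 1–GFP; compounds tested as a concentration series; survival measured via cellular ATP.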
# HttQ103 aggreg = inhibitors of mutant huntingtin aggregate formation in PC12 cells; 1.1% of 220,000 active; AID 1688; Potency, µM (top dose mostly 46.1 µM), for the others: at the top dose activity change, negative = inhibition, actives largely listed as inhibitors; PC12 HttQ103-GFP aggregates, Acumen cytometry, 40 h; also: % is scaled to controls: 0 for no effect and ±100 for the full control effect; nearly all actives have a fitted effect of over 60% in size
#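 Aggregates are detected as GFP objects 1–25 µm with signal 6 STDEV over background in lysates of induced PC12 cells. These carry Huntingtin exon 1 with 103 glutamines fused to GFP under an ecdysone promoter; compounds titrated.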
# The depositor's hits bear a star; ? = inconclusive; . = no result shown; ! = not active in a repeat; [ ] = dose if it differs, or a comment. The list is not random: actives were taken first. Their share in the collection is about 1.8%. Unless noted, calls follow the shape of the dose curve; as a rule, active = well fitted curve in the direction sought with a large enough effect; inconclusive = small, poorly fitted or top-dose-only effect, or another doubt; inactive = no such curve, though single readings can be large; an effect the other way counts as inactive or inconclusive. Potency is read from the fitted curve at half-maximal effect.
SMILES,KDM4E inh,L3MBTL1 block,HTT ATP protect,HttQ103 aggreg
COC(=O)C1=C(C)N(Cc2ccccc2)[C@]23O[C@](C(=O)OC)(C(=O)N2C1c1ccccc1)C(C(=O)OC)=C3C(=O)OC (stereo partly drawn),.,.,8%[10 µM],.
Cc1cccc(C)c1-n1cccc1/C=C1/C(=N)N2C(=NC1=O)SN=C2S(C)(=O)=O,-11%,.,15%,-10%
CCNc1ncc2nc(-c3ccc(OC)cc3)c(=O)n(-c3ccc(OC)cc3)c2n1,.,.,24%,.
CC1CCN(C(C(=O)Nc2ccc(C(C)C)cc2)c2ccc3c(c2)OCO3)CC1 (stereo not drawn),-7%,26%,0%,20µM*
COc1ccc(C(=O)CSc2nc(SC)ns2)cc1OC,0%,.,-3%[0.074 µM],-24%
CCOC(=O)O[C@]1(C(=O)OCCl)CC[C@@H]2[C@H]3CCC4=CC(=O)C=C[C@]4(C)[C@@H]3[C@@H](O)C[C@@]21C,.,.,-35%,6%
COc1cccc(Cn2c(=O)c(CCc3ccccc3)nc3cnc(N4CCN(C)CC4)nc32)c1,.,.,0%,.
Fc1cccc(F)c1/C=C/c1ccc2ccccc2n1,?,49%,-20%[10 µM],15%
C=CCOC(=O)N[C@@H](c1ccccc1)[C@@H](C)[N+](=O)[O-],8%,.,25%,.
O=C(/C=C\NCC(=O)c1ccccc1)c1ccc2ccccc2c1,18µM*,-13%,23%[10 µM],1%
O=C(NC(NC(=S)Nc1c(Cl)cccc1Cl)C(Cl)(Cl)Cl)OCc1ccccc1 (stereo not drawn),5%,-13%,-4%[10 µM],22µM*
O=C(N/N=C/c1c(O)ccc2ccccc12)c1ccc(CO)nc1,.,3.5µM*,.,.
COc1ccc(N2CCN(C(=S)Nc3ccccc3)CC2)cc1,.,-8%,.,.
COc1ccccc1NS(=O)(=O)c1cc(NC(=O)c2ccc(Cl)nc2)ccc1Cl,?,-7%,33%[10 µM],25µM*
Cc1cc(=O)n(C)c(=O)n1CCCCCCOc1cccc([N+](=O)[O-])c1,-3%,-13%,3%[10 µM],14%
O=C(c1cc(O)c(O)c([N+](=O)[O-])c1)c1ccccc1F,11µM*,-13%,1%[1.9 µM],.
CC1=C(C(=O)N(C)C)C(c2cccc(Cl)c2)NC(=O)N1 (stereo not drawn),-4%,.,-4%[10 µM],4µM*
O=C(NN=Cc1c(O)ccc2ccccc12)c1ccc2c(c1)OCO2,.,3%,.,.
Cc1sc2ccccc2[n+]1CC(=O)c1ccccc1,.,3%,.,.
Cn1c(=O)n(C)c2cc(NS(=O)(=O)c3ccc4c(c3)CCCC4)ccc21,4%,-18%,-12%[0.074 µM],2.8µM*
O=C1c2ccccc2C(=O)c2c(O)c(O)cc(O)c21,22µM*,?,-5%[1.9 µM],.
CN(C)CCOc1cccc(Cl)c1,22µM*,0%,14%[10 µM],-10%
Cc1ccc(C)n1Cc1ccc(C(=O)O)cc1,4.5µM*,?,8%,-3%
Cc1cccc(NC(=S)N(CCCN2CCOCC2)Cc2cn(C)c3ccccc23)c1,-3%,?,-39%[10 µM],8.9µM*
CCCNC(=O)c1cc(-c2ccco2)on1,2%,-5%,1.6µM*,7%
SMILES,KDM4E inh,L3MBTL1 block,HTT ATP protect,HttQ103 aggreg
CC(=O)Nc1ccc(NC(=O)COC(=O)c2c3c(nc4ccccc24)CCN(Cc2ccccc2)C3)cc1,-3%,-11%,6%[10 µM],4µM*
Cc1cc[n+](C2=C([O-])c3ccccc3C(=O)/C2=N\S(=O)(=O)c2cccs2)cc1C,?,-17%,-2%[10 µM],10µM*
CC(=O)Oc1cccc(N2C(=O)c3cccc4c([N+](=O)[O-])ccc(c34)C2=O)c1,.,6%,.,.
COc1ccc2nc(C)cc(SCC(=O)N/N=C/c3ccc(O)c(O)c3)c2c1,5µM*,-10%,.,-5%
COc1ccc(-c2nc3cnc(N(C)C)nc3n(CCC#N)c2=O)cc1,.,.,-1%,.
Cc1nc([N+](=O)[O-])c(Sc2nc3ccccc3n2C)n1Cc1ccccc1,19%,6%,22%[10 µM],10µM*
CC(=O)OC[C@H]1O[C@@H](ON=C(C)C)[C@H](OC(C)=O)[C@@H](OC(C)=O)[C@H]1OC(C)=O,.,.,4%[10 µM],.
CO/N=C/c1ccc(N2CCN(C(=O)c3ccc(F)cc3)CC2)c([N+](=O)[O-])c1,4%,-8%,8%[10 µM],13µM*
CC(C)C(=O)NC(c1cccs1)c1cc([N+](=O)[O-])c2cccnc2c1O (stereo not drawn),-6%,10µM*,-49%[10 µM],2µM*
CCCCC1=CC2=C(c3ccco3)C(=O)C(C)(OC(=O)c3ccc(OC)cc3)C(=O)C2=CN1Cc1ccco1 (stereo not drawn),13µM*!,.,9%[10 µM],8%[9.22 µM]
c1ccc(Nc2ncnc3ccc(-c4ccc5c(c4)OCO5)cc23)cc1,?,.,-12%,.
CC(C)n1c(=O)[nH][nH]c1=S,3.2µM*,2%,0%[10 µM],-7%[9.22 µM]
Cc1cc(C(=O)NCCc2ccc(S(=O)(=O)NC(=O)NN3CCCCCC3)cc2)no1,.,.,?,-15%
CCOC(=O)NNc1ccc2nonc2c1[N+](=O)[O-],6.3µM*,32µM*,23%[10 µM],6%[9.22 µM]
CC1=NOC(=O)/C1=C\c1ccc(-c2cccc(Cl)c2)o1,10%,-7%,-93%,?
Cc1ccc(S(=O)(=O)N[C@@H](CCc2ccccc2)CC(=O)C(C)(C)C)cc1,.,.,-46%[10 µM],.
CCN(CC)c1ccc2cc(-c3nc4ccccc4[nH]3)c(=O)oc2c1,7%,6%,-76%[10 µM],0.32µM*
COCCn1nc2cc(C(=O)NCc3cc(C(F)(F)F)cc(C(F)(F)F)c3)ccc2c1OC,-2%,-10%,0.71µM*,24%
CCCCC(=Nc1ccc(N)cc1)C1=C(O)C(C(=O)OC)C(C)(C)CC1=O (stereo not drawn),?,.,-12%,10%
COc1ccc(CNc2ncncc2-c2ccccc2C(F)(F)F)c(OC)c1,.,.,-4%,.
CCCCNc1nc(C)nc2c1nc(-c1ccccc1)n2CC(C)(C)CN(C)C,?,.,-13%,.
Cc1nc2c(-c3ccc(Cl)cc3)c(C)[nH]n2c(=O)c1Cc1ccccc1,32µM*,.,-123%,10µM*
COc1ccc(/C=N/NC(=O)CCN2CCN(c3ccccc3)CC2)c(OC)c1OC,3%,-5%,-5%[10 µM],-16%
Cc1ccc(C(C)C)n1C(=O)OC(C)(C)C,.,.,-5%[10 µM],.
CCC(=O)/C=C1/Sc2ccccc2N1CC,-5%,-3%,3%[10 µM],7.1µM*
SMILES,KDM4E inh,L3MBTL1 block,HTT ATP protect,HttQ103 aggreg
Cc1nn(-c2ccccc2)c(N)c1Sc1ccccc1[N+](=O)[O-],-1%,-3%,2%[10 µM],3.5µM*
CN1COc2ccc3ccccc3c2C1,14µM*,.,?,-11%
Cc1cccc(C)c1NC(=O)C(C)c1ccc(-c2ccccc2)c(F)c1 (stereo not drawn),5%,.,-29%,18µM*
Cc1ccc(-n2[nH]c(C)c(/C=N/c3ccccn3)c2=O)cc1,?,-1%,-11%[0.074 µM],-10%
Cc1ccc2oc(=O)c3cc(C(=O)NCCN4CCN(C)CC4)sc3c2c1,?,35µM*,-27%,-14%
COC(=O)[C@@]1(Cc2ccccc2)[C@@H]2C(=CC(=O)[C@H]2CC(=O)C(=O)N(C)C)CN1C(=O)c1ccccc1,5%,6%,?,?
CCCCNc1nc(C)nc2c1nc(-c1ccccc1)n2CC1CCCN1CC (stereo not drawn),?,.,-31%,.
CCNc1ncc2nc(C)c(=O)n(CCOC)c2n1,.,.,-47%,.

# Compound activity as filed in PubChem BioAssay.
